Compounds with a hit are over-represented: about 2.5% of the library has one in this group of screens.
Pol iota inh: qHTS for Inhibitors of Polymerase Iota; Potency, µM (highest dose often 115 µM), for inactives: at the top dose activity, negative = inhibition, hits mostly inhibitors; AID 588590, 2011; Pol iota fluorescent replication assay, 10 min; 1% of 390,000 active; DNA polymerase iota (Homo sapiens), Q9UNA4
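Fluorescent replication assay read twice, at 0 min and 10 min after adding 50 nM (final) substrate. Enzyme (10 nM) and compounds were first incubated 15 min at room temperature; enzyme-free buffer wells were negative controls.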
Pol eta inh: qHTS for Inhibitors of Polymerase Eta | DNA polymerase eta (Homo sapiens), Q9Y253 | recombinant Pol eta, fluorescent DNA replication assay | Potency, µM (titrated, usually from 114 µM), for the others: at the top dose activity change, negative = inhibition, actives largely listed as inhibitors | 1.2% of 390,000 active; also: % is scaled to controls: 0 for no effect and ±100 for the full control effect
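Pol eta at 10 nM preincubated with compounds 15 min at room temperature; reaction started with fluorescent substrate (50 nM final) and read kinetically at 0 and 10 min.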
Pol beta inh: qHTS Assay for Inhibitors of DNA Polymerase Beta. Potency, µM (series often up to 114 µM), inactives show top-dose activity change, negative = inhibition, usual class: inhibitors. 1.3% of 340,000 active. Pol beta primer extension/strand displacement, fluorescence kinetic. P06746. AID 485314, 2010; also: % is scaled to controls: 0 for no effect and ±100 for the full control effect
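10 nM enzyme + cpd, 15 min RT; start with substrate 50 nM final; read 0 min and after 10 min RT. Corrected, normalized data; 4-parameter Hill curve fit.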
L3MBTL1 inh: qHTS Assay for the Inhibitors of L3MBTL1 | AlphaScreen L3MBTL1–H3K9me1 peptide binding | Potency, µM (doses to about 57.1 µM), inactives show top-dose activity, negative = inhibition, most hits filed as inhibitors | 0.66% of 230,000 active | Lethal(3)malignant brain tumor-like protein 1 (Homo sapiens), Q9Y468; also: % is scaled to controls: 0 for no effect and ±100 for the full control effect; nearly all actives have a fitted effect of over 60% in size
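L3MBTL1 50 nM + b-AHA-H3(1-15)K9me1 75 nM, 30 min RT; compound added, 30 min RT; streptavidin donor/Ni-chelate acceptor beads 10 ug/mL each final, 30 min RT dark; AlphaScreen read.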
WRN inhibitor: qHTS for Inhibitors of WRN Helicase; 0.46% of 360,000 active; Potency, µM (top dose mostly 114 µM), inactives show at the highest dose activity change, negative = inhibition, actives largely listed as inhibitors; WRN helicase unwinding, fluorescent forked duplex, kinetic; also: % is scaled to controls: 0 for no effect and ±100 for the full control effect; nearly all actives have a fitted effect of over 55% in size
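WRN at 20 nM final preincubated with compound 15 min at room temperature; reaction started with 100 nM fluorophore/quencher forked duplex oligonucleotide and 2 mM ATP final. Unwinding followed kinetically by red fluorescence (ex 525, em 598 nm).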
Pol kappa inh: qHTS for Inhibitors of Polymerase Kappa; purified Pol kappa, fluorescent DNA synthesis assay, 10 min; Potency, µM (titrated, usually from 107 µM), inactives show at the highest dose activity, negative = inhibition, usual class: inhibitors; 0.53% of 400,000 active; also: % is scaled to controls: 0 for no effect and ±100 for the full control effect
Target sequence (Q9UBT6 whole entry, looked up): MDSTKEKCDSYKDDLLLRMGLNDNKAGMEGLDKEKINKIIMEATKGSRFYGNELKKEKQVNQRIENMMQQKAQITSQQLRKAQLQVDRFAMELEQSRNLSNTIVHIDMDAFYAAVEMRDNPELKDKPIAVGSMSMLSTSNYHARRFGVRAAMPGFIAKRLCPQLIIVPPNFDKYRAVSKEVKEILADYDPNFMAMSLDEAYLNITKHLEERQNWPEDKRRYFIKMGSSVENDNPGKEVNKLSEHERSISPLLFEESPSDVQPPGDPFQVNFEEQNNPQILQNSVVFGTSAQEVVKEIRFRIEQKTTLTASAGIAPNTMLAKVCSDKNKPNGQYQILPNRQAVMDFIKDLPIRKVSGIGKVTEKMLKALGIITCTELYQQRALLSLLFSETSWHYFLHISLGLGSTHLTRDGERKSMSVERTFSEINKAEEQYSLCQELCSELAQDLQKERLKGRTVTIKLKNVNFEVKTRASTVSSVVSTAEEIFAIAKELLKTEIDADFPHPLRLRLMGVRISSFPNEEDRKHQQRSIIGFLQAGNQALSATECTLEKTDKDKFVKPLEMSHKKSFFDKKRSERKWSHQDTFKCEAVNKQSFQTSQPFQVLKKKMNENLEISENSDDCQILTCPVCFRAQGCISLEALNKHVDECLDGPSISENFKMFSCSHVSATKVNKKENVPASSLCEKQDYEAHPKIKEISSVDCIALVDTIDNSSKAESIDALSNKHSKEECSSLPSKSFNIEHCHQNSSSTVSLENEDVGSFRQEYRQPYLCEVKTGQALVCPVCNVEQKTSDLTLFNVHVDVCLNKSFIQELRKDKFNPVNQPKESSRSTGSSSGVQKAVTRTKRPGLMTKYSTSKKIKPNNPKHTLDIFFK
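Pol kappa 10 nM + cpd, 15 min RT; start w/ substrate 50 nM final; fluorescence kinetic read, 0 and 10 min. Neg ctrl: buffer, no enzyme.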
TbPGK inh: qHTS for inhibitors of Phosphogylcerate Kinase: Hit Validation Screen; TbPGK coupled GAPDH assay, Kinase-Glo luminescence; Potency, µM (titrated, usually from 57.5 µM), inactives show top-dose activity change, negative = inhibition, usual class: inhibitors; AID 686980, 2013; 79% of 500 active; shares compounds with Pol kappa inh; also: % is scaled to controls: 0 for no effect and ±100 for the full control effect; nearly all actives have a fitted effect of over 65% in size
POLI cherry-pick: qHTS for Inhibitors of Polymerase Iota: Confirmatory Assay for Cherry-picked Compounds. shares compounds with Pol kappa inh. Pol iota primer extension, TAMRA/BHQ fluorescence. Potency, µM, actives largely listed as inhibitors. 77% of 1,500 active. AID 720496, 2013
Numbers without * were called inactive; [ ] = remark or other dose. Calls follow the shape of the dose curve; as a rule, active = well fitted curve in the direction sought with a large enough effect; inconclusive = small, poorly fitted or top-dose-only effect, or another doubt; inactive = no such curve, though single readings can be large; an effect the other way counts as inactive or inconclusive. Potency is read from the fitted curve at half-maximal effect.

For COc1ccc(CC(=O)NCC(c2cccs2)S(=O)(=O)c2ccc(Cl)cc2)cc1 (stereo not given) the results were Pol iota inh -4%, Pol eta inh -25%, Pol beta inh 7.9µM*, Pol kappa inh -7%[60.1 µM] and TbPGK inh 6.5µM*.
`Cc1cc(C)n(C(N)=NC(=O)c2ccc([N+](=O)[O-])cc2)n1` gave Pol iota inh inconclusive, Pol eta inh -5%, Pol beta inh 26%, L3MBTL1 inh 0%, WRN inhibitor 4% and Pol kappa inh -9%.
For COc1cc(/C=C2/C(=O)NN(c3cccc(Cl)c3)C2=O)cc(OC)c1O the results were Pol iota inh inconclusive, Pol eta inh -13%, Pol beta inh inconclusive, L3MBTL1 inh -24%, WRN inhibitor -19% and Pol kappa inh -7%.
Cc1nnc(OC(C)C)c2nn(-c3ccccc3F)c(C)c12 was read as Pol iota inh -3%, Pol eta inh -17%, Pol beta inh -10%, WRN inhibitor -2% and Pol kappa inh 0%.
`COc1cc(/C=C2/C(=N)N3N=C(CC(=O)N4CCOCC4)SC3=NC2=O)ccc1OCc1ccc(F)cc1` gave Pol iota inh inconclusive, Pol eta inh inconclusive, Pol beta inh -2%, WRN inhibitor -16% and Pol kappa inh inconclusive.
For C=CCN(CC=C)Cc1cc(=O)n2c(-c3ccccc3)csc2n1 the results were Pol iota inh 3%, Pol eta inh -2%, Pol beta inh -13%, WRN inhibitor -4% and Pol kappa inh -6%.
Cc1cc2[nH]c3c4ccccc4nc(C)c3c2cc1C was read as Pol iota inh 14µM*, Pol eta inh -19%, WRN inhibitor 22%[11.6 µM], Pol kappa inh 79µM* and POLI cherry-pick 42*.
Cc1cc(NC(=O)CSc2ccc(-c3nc4cc(C)c(C)cc4[nH]3)cn2)no1 was read as Pol iota inh 23%, Pol eta inh -16%, Pol beta inh 0%, L3MBTL1 inh -15%, WRN inhibitor -22%, Pol kappa inh 8% and TbPGK inh 5%.
`CCOC(=O)CCCC(=O)N1CCN(/[N+]([O-])=N/Oc2ccc([N+](=O)[O-])cc2[N+](=O)[O-])CC1` gave Pol iota inh inconclusive and Pol kappa inh 5%.
O=C(NCCc1ccccc1)c1c[nH]c2ccc(S(=O)(=O)Nc3ccccc3F)cc2c1=O was read as Pol iota inh inconclusive, Pol eta inh inconclusive, Pol beta inh inconclusive and Pol kappa inh -29%.
CCOC(=O)CCP(=O)(O)C(C)(O)c1ccccc1 (stereo not given) was read as Pol iota inh -16%, Pol eta inh -16%, Pol beta inh inconclusive, WRN inhibitor 6% and Pol kappa inh 7%.
For O=C(c1cn(-c2ccc(Cl)c(Cl)c2)nn1)C1CC1 the results were Pol iota inh 133%, Pol eta inh -12%, Pol beta inh 0%, L3MBTL1 inh -4%, WRN inhibitor 2% and Pol kappa inh -7%.
C[S+](C)CC[C@H](N)C(=O)O was read as Pol kappa inh 7%[19.4 µM].
For O=C1C=C(C#Cc2ccccc2)C[C@@H](c2ccc(F)cc2)C1 the results were Pol eta inh -10% and WRN inhibitor -7%.
Screening O=C(COc1ccccc1)NCC(c1cccs1)S(=O)(=O)c1ccc(Cl)cc1 (stereo not given) returned Pol iota inh -4%, Pol eta inh -13%, Pol beta inh 18µM*, Pol kappa inh -9%[60.1 µM] and TbPGK inh inconclusive.
Screening O=C(NCCO)c1cc([N+](=O)[O-])cc2c1C=Cc1ccccc1O2 returned Pol iota inh 127%, Pol eta inh -6%, Pol beta inh 0%, L3MBTL1 inh 12%, WRN inhibitor 1% and Pol kappa inh -2%.
Screening Clc1ccccc1Nc1nnc(-c2ccncc2)s1 returned Pol iota inh 5%, Pol eta inh 4%, Pol beta inh 0%, L3MBTL1 inh -4%, WRN inhibitor inconclusive, Pol kappa inh -1% and TbPGK inh 15µM*.
`O=C(O)c1cccc(S(=O)(=O)Nc2ccccc2N2CCOCC2)c1` gave Pol iota inh inconclusive, Pol eta inh 1%, Pol beta inh 4%, L3MBTL1 inh -21%, WRN inhibitor -2% and Pol kappa inh -18%.
For C(=C\c1nc2ccccc2[nH]1)/c1ccccc1 the results were Pol iota inh 6%, Pol eta inh -2%, Pol beta inh 4%, L3MBTL1 inh 0%, WRN inhibitor -19%, Pol kappa inh -20% and TbPGK inh 16µM*.
For Nc1ccc2cc3[nH]c4cc(N)ccc4c3nc2c1 the results were Pol iota inh 8.9µM*, Pol eta inh 4.5µM*, WRN inhibitor 25µM*, Pol kappa inh 16µM* and POLI cherry-pick 19*.
Screening N/C(=N/OC(=O)c1ccccc1Cl)c1nonc1N returned Pol iota inh 27%, Pol eta inh -7%, Pol beta inh 37%, WRN inhibitor -5%, Pol kappa inh -3% and TbPGK inh 12µM*.
CC(=O)Nc1c(S(=O)(=O)c2ccccc2)c2nc3ccccc3nc2n1Cc1ccccc1 was read as Pol iota inh 22%, Pol eta inh -20%, Pol beta inh 1%, L3MBTL1 inh 2%, WRN inhibitor -5% and Pol kappa inh -13%.
`COc1ccc(C)cc1-n1c(SCC(=O)Nc2cccc(C(=O)O)c2)nc2ccccc2c1=O` gave Pol iota inh -18%, Pol eta inh 2%, Pol beta inh 6%, L3MBTL1 inh 0%, WRN inhibitor -12% and Pol kappa inh -28%.
CC(Sc1ncnc2ccccc12)C(=O)Nc1ccc2c(c1)OCO2 (stereo not given) was read as Pol iota inh 11%, Pol eta inh -12%, Pol beta inh -18%, L3MBTL1 inh -2%, WRN inhibitor 8% and Pol kappa inh -16%.

Compound activity from PubChem BioAssay.
